PubChem BioAssay (NCATS)
Inconclusive results are not listed. Activity calls are given as the source filed them. Calls come from the whole dose curve.

test: VSVG counterscreen qHTS to identify inhibitors of SARS-CoV-2 cell entry (AID 1645847); conditions: VSV-G pseudotyped particle entry, luciferase; series mostly up to 57.2 µM; note: nearly all actives have a fitted effect of over 65% in size
Summary of the method: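 HEK293-ACE2 cells (Expi293F stably expressing human ACE2) were pretreated with compound for 1 h at 37 °C, then infected with MLV-based VSV-G pseudotyped particles for 48 h. Luciferase luminescence was normalized to VSV-G PP and bald PP wells.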
Potency is the fitted concentration of half-maximal effect.

Compound | Potency
Clc1ccccc1C(c1ccccc1)(c1ccccc1)n1ccnc1 | 19.2 µM (active)
Oc1ccc(Cl)cc1Cc1cc(Cl)ccc1O | 3.83 µM (active)
CC(C(O)c1ccccc1)N(C)CCOC(c1ccccc1)c1ccccc1 (configuration not stated) | 21.5 µM (active)
CCCCCC(=O)O[C@]1(C(C)=O)CC[C@H]2[C@@H]3CCC4=CC(=O)CC[C@]4(C)[C@H]3CC[C@@]21C | 24.1 µM (active)
Oc1c(Cl)cc(Cl)cc1Sc1cc(Cl)cc(Cl)c1O | 4.82 µM (active)
O[C@@H](COc1cccc2ncccc12)CN1CCN(C2c3ccccc3[C@@H]3[C@H](c4ccccc42)C3(F)F)CC1 (some centres not stated) | 0.171 µM (active)
COC(=O)C1=C(C)NC(C)=C(C(=O)OC(C)(C)CN(C)CCC(c2ccccc2)c2ccccc2)C1c1cccc([N+](=O)[O-])c1 (configuration not stated) | 21.5 µM (active)
